# Screening results deposited in PubChem by National Center for Advancing Translational Sciences (NCATS).
# Most compounds without a hit are left out; they make up all but 9.4% or so of the library.
# Rab9 promoter act: qHTS Assay for Rab9 Promoter Activators; Huh7 Rab9 promoter-luciferase reporter, luminescence, 24 h; Potency, µM (titrated, usually from 9.22 µM), inactives show top-dose activation, negative = inhibition, most hits filed as activators; 320,000 compounds, 2.8% hits; note: % of control where 0% means no effect; nearly all actives have a fitted effect of over 60% in size
#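 Huh7 cells stably carrying Rab9 promoter–luciferase reporter, plated 1500 cells/well, compound added after 2 h and incubated 24 h at 37 °C; luciferase luminescence then read after 10 min with detection reagent.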
# ELG1 repair inh: qHTS screen for small molecules that inhibit ELG1-dependent DNA repair in human embryonic kidney (HEK293T) cells expressing luciferase-tagged ELG1; Potency, µM (series often up to 46.1 µM), without a hit: top-dose activity change, negative = inhibition, usual class: inhibitors; HEK293T ELG1-luciferase reporter, luminescence, 16 h; DNA damage induced by 5-fluorouridine; 330,000 compounds, 2.3% hits; note: % is set by controls: 0 for no effect and ±100 for the full control effect; nearly all actives have a fitted effect of over 55% in size
#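 Luminescence from the luciferase reporter, measured 30 min after ONE-Glo reagent at room temperature, was the read-out. Beforehand, 2,000 cells per well were exposed for 16 hr at 37 °C to 5-fluorouridine together with compound or vehicle.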
# SMN2 splice up: qHTS Assay for Enhancers of SMN2 Splice Variant Expression; HEK293 SMN2-luciferase splicing reporter, luminescence, 30-36 h; AID 1458, 2008; 210,000 compounds, 2.8% hits; Potency, µM (titrated, usually from 46.1 µM), inactives show at the highest dose activity change, positive = activation, usual class: activators; note: % of control where 0% means no effect; nearly all actives have a fitted effect of over 55% in size
#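 HEK293 cells carry an SMN2 […]–luciferase reporter in which exon 7 inclusion puts luciferase in frame. Cells were plated 10-12 h before compound addition, then incubated 30-36 h at 37C. ONE-Glo luminescence was read; sodium butyrate at 4.5 mM final served as control.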
# FLuc modulator: qHTS profiling assay for firefly luciferase inhibitor/activator using purifed enzyme and Km concentrations of substrates (counterscreen for miR-21 project). 360,000 compounds, 6.9% hits. AID 588342, 2011. Luciferin 4-monooxygenase (Photinus pyralis), P08659. Potency, µM (highest dose often 57.5 µM), for inactives: at the highest dose activity change, negative = inhibition, actives largely listed as inhibitors. purified FLuc, Km substrates, luminescence inhibition;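 note: plate controls were vehicle for no effect and reference inhibitor for full effect; nearly all actives have a fitted effect of over 55% in size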
# Target sequence (P08659 whole entry, looked up): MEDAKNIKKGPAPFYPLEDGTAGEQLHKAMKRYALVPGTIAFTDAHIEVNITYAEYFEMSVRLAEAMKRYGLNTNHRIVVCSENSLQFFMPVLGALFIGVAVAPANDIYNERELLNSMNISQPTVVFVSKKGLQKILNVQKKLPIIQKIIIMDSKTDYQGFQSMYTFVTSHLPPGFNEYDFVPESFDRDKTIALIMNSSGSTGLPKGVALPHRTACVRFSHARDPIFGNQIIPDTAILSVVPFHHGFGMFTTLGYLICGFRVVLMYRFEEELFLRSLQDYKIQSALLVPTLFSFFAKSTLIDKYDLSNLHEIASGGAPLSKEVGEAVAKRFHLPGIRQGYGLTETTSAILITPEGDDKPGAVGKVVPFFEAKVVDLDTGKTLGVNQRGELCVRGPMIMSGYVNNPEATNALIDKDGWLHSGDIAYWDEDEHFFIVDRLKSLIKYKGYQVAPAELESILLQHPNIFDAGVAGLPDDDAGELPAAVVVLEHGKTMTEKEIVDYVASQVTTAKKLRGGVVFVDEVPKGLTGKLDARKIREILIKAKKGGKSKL
#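 Biochemical qHTS of compounds, final roughly 60 µM downward over six points, against 10 nM purified firefly luciferase using Km concentrations of substrates (10 uM D-luciferin, 10 uM ATP) in Tris acetate pH 7.5 buffer; luminescence output.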
# ELG1 genotoxic: qHTS screen for small molecules that induce genotoxicity in human embryonic kidney (HEK293T) cells expressing luciferase-tagged ELG1; HEK293T ELG1-luciferase reporter, luminescence, 16 h; Potency, µM (top dose mostly 46 µM), for the others: at the top dose activity change, positive = activation, usual class: activators; 330,000 compounds, 1.3% hits; AID 504466, 2011; note: % of control where 0% means no effect; nearly all actives have a fitted effect of over 60% in size
#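 HEK293T cells expressing luciferase-tagged ELG1 were exposed to compound or DMSO vehicle for 16 hr at 37 °C and 5% CO2. Luciferase activity was then measured with ONE-Glo after 30 min at room temperature.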
# NPC1 promoter act: qHTS Assay for NPC1 Promoter Activators | Huh7 NPC1 promoter luciferase reporter, 24 h | 320,000 compounds, 2.4% hits | Potency, µM (series often up to 9.22 µM), without a hit: at the top dose activation, most hits filed as activators; note: % of control where 0% means no effect; nearly all actives have a fitted effect of over 60% in size
#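 In 1536-well qHTS, Huh7 cells harboring an NPC1 promoter–luciferase construct received compound for 24 h; activation was quantified by luminescence following luciferase reagent addition.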
# Starred values were filed as active, the others as inactive; ? = inconclusive; . = no result shown; [ ] = dose if it differs, or a comment. Calls come from the whole dose curve; as a rule, active = well fitted curve in the direction sought with a large enough effect; inconclusive = small, poorly fitted or top-dose-only effect, or another doubt; inactive = no such curve, though single readings can be large; an effect the other way counts as inactive or inconclusive. Potency is the fitted concentration of half-maximal effect.
SMILES,Rab9 promoter act,ELG1 repair inh,SMN2 splice up,FLuc modulator,ELG1 genotoxic,NPC1 promoter act
CC1CCC(C(=O)NC(C(=O)OCC(=O)c2ccc(Br)cc2)C(C)C)CC1 (centres undefined),.,.,-3.8%,-6.2%,.,.
COc1cc(/C=C(/C(=O)c2cccs2)c2nc3ccccc3[nH]2)cc(OC)c1O,14.2%,?,-76.8%,2.39µM*,-20.5%,13.4%
COc1ccc(C(=O)NC(=S)N2CCOCC2)cc1[N+](=O)[O-],-6.1%,-1.4%,.,-2.6%,5.3%,2.6%
CCc1ccc(OC(C)C(=O)N2CCC(c3nc4ccccc4s3)CC2)cc1 (centres undefined),.,.,.,-15.6%,.,.
O=C(c1cnc(N2CCCCC2)c2ccccc12)N1CCN(c2cccc(Cl)c2)CC1,.,.,.,-3.7%,.,.
COc1ccc(NC(=O)CC(C)C)c([N+](=O)[O-])c1,4.9%,7.9%,-0.5%,2.4%,2.5%,-0.6%
COc1ccc2c(=O)c(-c3ccccc3)coc2c1,0.794µM*,?,11.2µM*,3.01µM*,0.6%,0.708µM*
N/C(=N\N=C/c1ccc(F)cc1)N/N=C\c1ccc(F)cc1,-2.8%,-2.0%,.,6.01µM*,5.1%,-0.6%
CC(=O)Nc1cc(C(=O)OCC(=O)c2ccccc2)ccc1C,4.47µM*,?,10µM*,19µM*,14.6µM*,3.16µM*
CCN(CC)C(=O)Oc1ccc2c(=O)c(-c3ccccc3)coc2c1,3.55µM*,?,?,6.01µM*,?,1.58µM*
CC(=O)c1cccc(NC(=O)c2cc(-c3ccc(Cl)s3)nc3ccccc23)c1,.,.,-12.1%,-18.3%,.,.
CC(=O)N1CCN(C(=S)c2ccc(-c3ccc(Cl)cc3)o2)CC1,-0.7%,11.1%,.,?,0.5%,0.0%
N#Cc1ccccc1OCC(=O)Nc1cccc(S(=O)(=O)N2CCCCCC2)c1,-6.9%,18.3µM*,.,-14.2%,-0.1%,-2.2%
COc1ccc(S(=O)(=O)N2CCCCC2)cc1NC(=O)C1CC1,16.5%,-0.1%,.,-0.9%,-4.3%,-0.7%
COC(=O)c1ccccc1NC(=O)CCC(=O)N1CC(C)Oc2ccc(C)cc21 (centres undefined),-3.3%,?,.,1.4%,-6.7%,-10.8%
CCc1cccc(C)c1NC(=O)c1cc(C)nc2c1c(C)nn2-c1cccc(Cl)c1C,.,.,.,-0.5%,.,.
COc1cccc(C(=O)O/N=C(\N)c2ccc([N+](=O)[O-])cc2)c1OC,10.2%[1.84 µM],?,?,10.7µM*,?,?
O=C(Nc1ccccc1)Nc1ccc2ncoc2c1,?,?,11.2µM*,12µM*,?,?
CCC(=O)N1CCc2cc(OC)c(OC)cc2C1COc1ccc(C(=O)OC)cc1 (centres undefined),-2.2%,2.59µM*,-27.4%,?,-19.4%,0.3%
O=C(NC1CCCC1)c1cc(-c2ccccc2Cl)on1,2.51µM*,?,.,5.36µM*,?,1.58µM*
Cc1ccc(N2CC(=O)Nc3c(sc4nc(C)cc(C)c34)C2=O)cc1,2.4%,23.1µM*,.,-9.2%,-4.0%,1.4%
CCOC(=O)C1(Cc2ccc(OC)cc2)CCN(C(=O)c2cc3ccccc3[nH]2)CC1,2.1%,-29.3%,18.7%,15.1µM*,1.5%,2.4%
CCN(CC)c1ccc(NC(=O)Nc2cccc(C(C)=O)c2)cc1,.,.,16.1%,1.69µM*,.,.
COc1ccccc1NC(=O)c1oc2ccccc2c1NC(=O)Cc1ccccc1,.,.,-0.5%,0.3%,.,.
O=C(CN1C(=O)COc2ccc(S(=O)(=O)Nc3ccccc3)cc21)Nc1cccc(Cl)c1,.,.,.,-4.1%,.,.
